Paper PMC5540273 (PLoS ONE, 2017)

Legend:
Conditions in all cases: concentration: 1 μM, replicates: in singlicate; n = 1
[1] = test system: T1, MRCKB
T1 construct: gene CDC42BPB

[2] = test system: MST1R
[3] = test system: T2, MST1
T2 construct: gene STK4

[4] = test system: T3, MST2
T3 construct: gene STK3

[5] = test system: T4, MST3
T4 construct: gene STK24

[6] = test system: MST4
[7] = test system: MTOR
[8] = test system: MUSK
[9] = test system: MYLK2
[10] = test system: MYLK4
[11] = test system: MYLK
[12] = test system: MYO3A
[13] = test system: MYO3B
[14] = test system: T5, NDR1
T5 construct: gene STK38

[15] = test system: NDR2
[16] = test system: NEK10
[17] = test system: NEK11
[18] = test system: NEK1
[19] = test system: NEK2
[20] = test system: NEK3
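Also: KINOMEscan kinase panel screen.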

Row | Structure (SMILES) | %Inh [1] | %Inh [2] | %Inh [3] | %Inh [4] | %Inh [5] | %Inh [6] | %Inh [7] | %Inh [8] | %Inh [9] | %Inh [10] | %Inh [11] | %Inh [12] | %Inh [13] | %Inh [14] | %Inh [15] | %Inh [16] | %Inh [17] | %Inh [18] | %Inh [19] | %Inh [20]
1 | Fc1cccc(CSc2nnc(-c3ccc4c(c3)CCO4)o2)c1 | 0% | 35% | 3% | 0% | 0% | 0% | 36% | 0% | 11% | 0% | 2% | 0% | 0% | 16% | 22% | 0% | 0% | 0% | 1% | 19%
2 | COc1cc2ncn(-c3cc(OCc4ccncc4)c(C(N)=O)s3)c2cc1OC [GSK336313] | 0% | 34% | 0% | 0% | 0% | 0% | 28% | 93.6% | 21% | 36% | 44% | 10% | 0% | 0% | 0% | 0% | 0% | 31% | 10% | 0%
3 | CN(C)c1cc(-c2ccc3c(N)n[nH]c3c2)nc(N)n1 [GSK2219329] | 0% | 18% | 1% | 0% | 5% | 0% | 1% | 0% | 9% | 0% | 0% | 11% | 0% | 17% | 0% | 0% | 0% | 0% | 0% | 0%
4 | Nc1nccc2scc(-c3ccc4c(c3)CCN4C(=O)Cc3ccccc3)c12 [GSK2576924] | 0% | 17% | 37% | 0% | 1% | 0% | 14% | 13% | 11% | 9% | 4% | 11% | 5% | 27% | 3% | 9% | 0% | 0% | 4% | 10%
5 | Cc1ccc(-c2ccc3c(ccc4sc5c(c43)NC[C@@H](C)N=C5N(C)C)n2)cn1 | 3% | 13% | 0% | 0% | 1% | 0% | 31% | 0% | 0% | 100% | 0% | 0% | 0% | 0% | 0% | 0% | 0% | 0% | 0% | 20%
6 | Cc1cccc(-c2cc(-c3c[nH]nc3-c3ccccn3)ccn2)c1 [GW679395] | 0% | 60% | 0% | 0% | 4% | 0% | 10% | 0% | 0% | 2% | 32% | 7% | 0% | 15% | 0% | 24% | 0% | 0% | 0% | 3%
7 | O=C(Nc1n[nH]c2cc(-c3ccccc3F)ccc12)C1CC1 [SB-733371] | 0% | 0% | 1% | 0% | 0% | 0% | 0% | 1% | 90% | 4% | 0% | 22% | 0% | 37% | 2% | 0% | 12% | 0% | 0% | 16%
8 | COc1ccc(-c2coc3ccc(-c4nnc(SCc5cccc(C#N)c5)o4)cc23)cc1 | 0% | 33% | 15% | 13% | 25% | 0% | 0% | 18% | 7% | 0% | 6% | 20% | 49% | 7% | 0% | 0% | 0% | 0% | 5% | 7%
9 | COc1ccc(-c2cc3c(C)nc(N)nc3n([C@H]3CC[C@H](OCCO)CC3)c2=O)cn1 | 0% | 0% | 6% | 0% | 23% | 0% | 96.3% | 0% | 2% | 7% | 0% | 0% | 25% | 11% | 0% | 22% | 0% | 0% | 0% | 19%
10 | O=C(Nc1n[nH]c2nc(-c3ccccc3)c(Br)cc12)C1CC1 [SB-708998] | 0% | 100% | 18% | 7% | 0% | 0% | 16% | 0% | 95.7% | 0% | 7% | 0% | 13% | 18% | 0% | 4% | 0% | 0% | 15% | 0%
11 | Cc1nc(N(C)[C@H]2CN(C(=O)CC#N)CC[C@H]2C)c2cc[nH]c2n1 | 0% | 3% | 0% | 37% | 8% | 0% | 25% | 0% | 0% | 0% | 10% | 0% | 9% | 0% | 13% | 0% | 0% | 0% | 0% | 3%
12 | Cc1ccccc1COc1cc(-n2cnc3cc(Cl)ccc32)sc1C(N)=O [GW813349] | 0% | 0% | 0% | 12% | 0% | 0% | 18% | 0% | 0% | 24% | 5% | 0% | 0% | 3% | 1% | 0% | 0% | 0% | 5% | 13%
13 | COc1cc(Nc2nccc(N3CCC(NC(=O)C4COc5ccccc5O4)C3)n2)cc(OC)c1OC (centres unmarked) [GSK1379761] | 0% | 8% | 6% | 0% | 0% | 0% | 34% | 0% | 6% | 0% | 13% | 46% | 0% | 27% | 40% | 0% | 64% | 39% | 11% | 42%
14 | COc1cc(Nc2ccnc3ccc(C(F)(F)F)cc23)cc(OC)c1OC [GW577382] | 6% | 34% | 13% | 5% | 4% | 0% | 21% | 8% | 4% | 10% | 0% | 12% | 10% | 13% | 1% | 10% | 0% | 0% | 0% | 3%
15 | Cc1nn2c(=O)cc(N3CCOCC3)nc2n1Cc1cccc(Cl)c1Cl [GSK2342769] | 0% | 13% | 0% | 4% | 0% | 0% | 45% | 18% | 0% | 4% | 16% | 0% | 0% | 0% | 0% | 0% | 0% | 0% | 2% | 0%
16 | CCCC(=O)Nc1n[nH]c2ncc(-c3cccc4ccccc34)cc12 [SB-642057] | 17% | 18% | 5% | 0% | 6% | 0% | 17% | 11% | 9% | 0% | 28% | 0% | 0% | 13% | 3% | 100% | 0% | 0% | 0% | 28%

Row | Structure (SMILES) | %Inh [1] | %Inh [2] | %Inh [3] | %Inh [4] | %Inh [5] | %Inh [6] | %Inh [7] | %Inh [8] | %Inh [9] | %Inh [10] | %Inh [11] | %Inh [12] | %Inh [13] | %Inh [14] | %Inh [15] | %Inh [16] | %Inh [17] | %Inh [18] | %Inh [19] | %Inh [20]
17 | COC(=O)c1c(-c2ccccc2)c2cc(C)ccc2c(=O)n1Cc1ccccc1 | 0% | 31% | 0% | 21% | 0% | 0% | 0% | 12% | 0% | 0% | 0% | 0% | 0% | 0% | 0% | 0% | 0% | 0% | 0% | 24%
18 | CN1C(=O)C(Nc2cc(Cl)c(O)c(Cl)c2)=C(c2ccc(Cl)cc2)C1=O [SB-404321] | 0% | 0% | 0% | 33% | 0% | 0% | 2% | 0% | 11% | 0% | 0% | 0% | 8% | 0% | 0% | 0% | 0% | 0% | 0% | 16%
19 | CC(C)(C)c1ccc(C(=O)Nc2cn3cc(-c4ccccc4)ccc3n2)cc1 | 0% | 26% | 0% | 43% | 0% | 0% | 45% | 0% | 34% | 0% | 23% | 0% | 0% | 35% | 0% | 0% | 0% | 0% | 0% | 36%
20 | CCC(=O)c1c(-c2ccccc2)c2cc(Cl)ccc2c(=O)n1Cc1cc(S(C)(=O)=O)n(CC(N)=O)n1 | 0% | 0% | 0% | 0% | 0% | 0% | 40% | 0% | 0% | 0% | 0% | 0% | 0% | 32% | 0% | 0% | 0% | 0% | 0% | 32%
21 | COc1ccc(CNC(=O)NC2CCN(c3ccnc(Nc4ccc(F)cc4)n3)C2)cc1 (centres unmarked) [GSK1379706] | 12% | 41% | 0% | 9% | 6% | 0% | 28% | 4% | 6% | 17% | 9% | 42% | 0% | 28% | 50% | 25% | 43% | 17% | 16% | 13%
22 | CCC(=O)c1c(-c2ccccc2)c2cc(Cl)ccc2c(=O)n1Cc1cc(S(C)(=O)=O)n(CC(F)F)n1 | 0% | 31% | 0% | 0% | 0% | 0% | 7% | 0% | 47% | 1% | 0% | 0% | 0% | 3% | 0% | 5% | 0% | 0% | 0% | 22%
23 | Cc1nnc(-c2ccc(C)c(-c3ccc(C(=O)O)cc3)c2)o1 [GW608005] | 0% | 17% | 0% | 0% | 0% | 0% | 0% | 5% | 2% | 3% | 5% | 0% | 0% | 9% | 0% | 0% | 5% | 0% | 19% | 0%
24 | O=C1NC(=O)C(c2ccccc2)=C1Nc1cccc(O)c1 [SB-390534] | 0% | 20% | 7% | 24% | 0% | 9% | 0% | 8% | 16% | 15% | 37% | 17% | 21% | 0% | 0% | 0% | 16% | 0% | 16% | 30%
25 | CCc1ccc(-c2ccc3c(c2)-c2nn(C)cc2S(=O)(=O)N3C)cc1 | 0% | 0% | 0% | 0% | 0% | 0% | 23% | 1% | 0% | 6% | 3% | 96.5% | 0% | 19% | 0% | 0% | 0% | 0% | 0% | 36%
26 | COc1ccc(-c2cc3c(C)nc(N)nc3n([C@H]3CC[C@H](O)CC3)c2=O)cn1 | 30% | 0% | 0% | 0% | 2% | 0% | 99% | 0% | 4% | 0% | 98.8% | 0% | 0% | 0% | 0% | 0% | 0% | 0% | 0% | 16%
27 | CCC(=O)c1c(-c2ccccc2)c2cc(Cl)ccc2c(=O)n1Cc1cc(C(=O)NC2CC2)n(C)n1 | 0% | 37% | 12% | 0% | 0% | 0% | 12% | 2% | 0% | 0% | 0% | 4% | 0% | 0% | 0% | 0% | 0% | 10% | 0% | 13%
28 | CCS(=O)c1ccc(-c2coc3ccc(-c4nnc(C)o4)cc23)cc1 (centres unmarked) | 0% | 15% | 33% | 0% | 17% | 0% | 2% | 0% | 5% | 4% | 0% | 0% | 3% | 0% | 0% | 5% | 0% | 0% | 0% | 1%
29 | Nc1nc(N)c2nc(-c3ccccc3)[nH]c2n1 [SKF-12778] | 0% | 0% | 4% | 32% | 13% | 10% | 26% | 18% | 2% | 1% | 0% | 0% | 19% | 33% | 0% | 58% | 13% | 0% | 0% | 0%
30 | Cc1nnc(-c2ccc3ncn(-c4ccc(S(C)=O)cc4)c3c2)o1 (centres unmarked) | 0% | 2% | 0% | 30% | 50% | 0% | 8% | 9% | 11% | 7% | 0% | 2% | 48% | 21% | 0% | 2% | 0% | 5% | 0% | 0%
31 | COc1ccc(-n2cnc3c(N)ncnc32)cc1 [SKF-97236] | 1% | 0% | 24% | 13% | 6% | 0% | 16% | 12% | 52% | 0% | 0% | 4% | 0% | 3% | 0% | 40% | 3% | 0% | 0% | 0%
